# Laboratory results: PubChem BioAssay (NCATS)
# Records with an inconclusive call do not appear. Entries that show only a call come without a potency. Active and inactive are the calls of the source. Calls follow the shape of the dose curve; as a rule, active = well fitted curve in the direction sought with a large enough effect; inconclusive = small, poorly fitted or top-dose-only effect, or another doubt; inactive = no such curve, though single readings can be large; an effect the other way counts as inactive or inconclusive.
# Key:
# [1] = Quantitative High-Throughput drug screen in 47 multiple myeloma cell lines against the NCATS MIPE library collection: H1112_PLB cell viability assay (AID 1918967; also: nearly all actives have a fitted effect of over 30% in size)
# How it was run: (§1)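 We plated 500 myeloma cells per well, pinned in MIPE 4.0 compounds, and incubated for 48 hours at 37C. ATP was then quantified with CellTiter-Glo, with DMSO and media-only wells defining 100% and 0%.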
# [2] = Quantitative High-Throughput drug screen in 47 multiple myeloma cell lines against the NCATS MIPE library collection: Karpas25_ECACC cell viability assay (AID 1918968; also: nearly all actives have a fitted effect of over 35% in size)
# How it was run: as §1
# [3] = Quantitative High-Throughput drug screen in 47 multiple myeloma cell lines against the NCATS MIPE library collection: KMS27_JCRB cell viability assay (AID 1918970); also: nearly all actives have a fitted effect of over 30% in size
# How it was run: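 ATP-based viability (CellTiter-Glo luminescence) is measured in cells treated 48 h with approved and investigational drugs at 37 °C. Controls are DMSO-only wells for full viability and media-only wells for none.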
# [4] = Quantitative High-Throughput drug screen in 47 multiple myeloma cell lines against the NCATS MIPE library collection: KMS12BM_JCRB cell viability assay (AID 1918971); also: nearly all actives have a fitted effect of over 35% in size
# How it was run: (§2)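 Relative luminescence from CellTiter-Glo served as the viability signal, referenced to DMSO-treated (100%) and cell-free medium (0%) controls. Treatment lasted 48 hours at 37C with 500 cells per well.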
# [5] = Quantitative High-Throughput drug screen in 47 multiple myeloma cell lines against the NCATS MIPE library collection: KMS12PE_JCRB cell viability assay (AID 1918972); also: nearly all actives have a fitted effect of over 30% in size
# How it was run: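 CellTiter-Glo luminescence (ATP) after 48 h compound exposure, 37C/5% CO2; 500 cells/well; MIPE 4.0 approved/investigational drugs pinned in; DMSO = 100%, media only = 0% viability.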
# [6] = Quantitative High-Throughput drug screen in 47 multiple myeloma cell lines against the NCATS MIPE library collection: KMS26_JCRB cell viability assay (AID 1918975); also: nearly all actives have a fitted effect of over 45% in size
# How it was run: as §2
# [7] = Quantitative High-Throughput drug screen in 47 multiple myeloma cell lines against the NCATS MIPE library collection: NCIH929_DSMZ cell viability assay (AID 1918978); also: nearly all actives have a fitted effect of over 35% in size
# How it was run: (§3)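 500 cells/well; MIPE 4.0 drugs pin-transferred; 48 h, 37C, 5% CO2. CellTiter-Glo, 5 min RT, luminescence. Controls: DMSO 100%, media 0%.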
# [8] = Quantitative High-Throughput drug screen in 47 multiple myeloma cell lines against the NCATS MIPE library collection: OCIMY1_PLB cell viability assay (AID 1918979); also: nearly all actives have a fitted effect of over 35% in size
# How it was run: as §3
# [9] = Quantitative High-Throughput drug screen in 47 multiple myeloma cell lines against the NCATS MIPE library collection: MM1S_ATCC cell viability assay (AID 1918980); also: nearly all actives have a fitted effect of over 45% in size
# How it was run: as §3
# [10] = Quantitative High-Throughput drug screen in 47 multiple myeloma cell lines against the NCATS MIPE library collection: LP1_DSMZ cell viability assay (AID 1918982); also: nearly all actives have a fitted effect of over 35% in size
# How it was run: as §3
# [11] = Quantitative High-Throughput drug screen in 47 multiple myeloma cell lines against the NCATS MIPE library collection: KMS28PE_JCRB cell viability assay (AID 1918983); also: nearly all actives have a fitted effect of over 35% in size
# How it was run: as §3
# [12] = Quantitative High-Throughput drug screen in 47 multiple myeloma cell lines against the NCATS MIPE library collection: KMS34_JCRB cell viability assay (AID 1918985); also: nearly all actives have a fitted effect of over 40% in size
# How it was run: as §3
# [13] = Quantitative High-Throughput drug screen in 47 multiple myeloma cell lines against the NCATS MIPE library collection: MMM1_PLB cell viability assay (AID 1918976); also: nearly all actives have a fitted effect of over 35% in size
# How it was run: as §3
# [14] = Quantitative High-Throughput drug screen in 47 multiple myeloma cell lines against the NCATS MIPE library collection: MOLP8_DSMZ cell viability assay (AID 1918977); also: nearly all actives have a fitted effect of over 45% in size
# How it was run: as §3
# [15] = Quantitative High-Throughput drug screen in 47 multiple myeloma cell lines against the NCATS MIPE library collection: L363_DSMZ cell viability assay (AID 1918984); also: nearly all actives have a fitted effect of over 40% in size
# How it was run: as §3
# [16] = Quantitative High-Throughput drug screen in 47 multiple myeloma cell lines against the NCATS MIPE library collection: OCIMY7_PLB cell viability assay (AID 1918987); settings: OCI-MY7 myeloma viability, CellTiter-Glo ATP, 48 h; viability (% of DMSO): at 45.8 µM (top of the series); also: nearly all actives have a fitted effect of over 65% in size
# How it was run: as §3
# [17] = Quantitative High-Throughput drug screen in 47 multiple myeloma cell lines against the NCATS MIPE library collection: OCIMY5_PLB cell viability assay (AID 1918988); also: nearly all actives have a fitted effect of over 65% in size
# How it was run: as §3
# [18] = Quantitative High-Throughput drug screen in 47 multiple myeloma cell lines against the NCATS MIPE library collection: MM1R_ATCC cell viability assay (AID 1918981); also: nearly all actives have a fitted effect of over 35% in size
# How it was run: as §3
# [19] = Quantitative High-Throughput drug screen in 47 multiple myeloma cell lines against the NCATS MIPE library collection: KMS20_JCRB cell viability assay (AID 1918973); also: nearly all actives have a fitted effect of over 45% in size
# How it was run: as §1
# [20] = Quantitative High-Throughput drug screen in 47 multiple myeloma cell lines against the NCATS MIPE library collection: KMS21BM_JCRB cell viability assay (AID 1918974); settings: ATP luminescence, 48 h; viability: at 45.8 µM (top of the series) unless noted
# How it was run: as §1
# Potency is read from the fitted curve at half-maximal effect.
Compound,Potency [1],Potency [2],Potency [3],Potency [4],Potency [5],Potency [6],Potency [7],Potency [8],Potency [9],Potency [10],Potency [11],Potency [12],Potency [13],Potency [14],Potency [15],Potency [16],Potency [17],Potency [18],Potency [19],Potency [20]
CC(C)(Cc1ccc2ccccc2c1)NC[C@@H](O)COc1cccc(Cl)c1C#N,inactive,inactive,inactive,inactive,inactive,inactive,inactive,inactive,16.6 µM (active),inactive,inactive,inactive,,,,,,,,
CCc1ccc(OCc2ccccc2C(=O)Nc2ccc3nc(C)cc(N)c3c2)cc1,2.96 µM (active),1.32 µM (active),1.87 µM (active),7.43 µM (active),0.935 µM (active),6.62 µM (active),1.05 µM (active),8.33 µM (active),4.69 µM (active),8.33 µM (active),8.33 µM (active),7.43 µM (active),6.62 µM (active),7.43 µM (active),1.18 µM (active),1.05 µM (active),7.43 µM (active),,,
CC=CC(=O)N(CC)c1ccccc1C,inactive,inactive,inactive,inactive,inactive,,inactive,inactive,6.62 µM (active),inactive,inactive,,3.72 µM (active),0.0418 µM (active),inactive,,inactive,inactive,,
O=C(CCCCCCC(=O)Nc1ccccc1)NO,4.18 µM (active),1.48 µM (active),3.72 µM (active),2.35 µM (active),1.66 µM (active),,2.64 µM (active),5.9 µM (active),2.96 µM (active),,3.72 µM (active),1.87 µM (active),,,1.87 µM (active),2.35 µM (active),2.64 µM (active),2.09 µM (active),,
CC(=O)OC1C(C)OC(Oc2c(-c3ccc(O)cc3)oc3cc(O)cc(O)c3c2=O)C(O)C1OC(C)=O (stereo unspecified),inactive,,,,,,inactive,,20.9 µM (active),,inactive,inactive,2.96 µM (active),,,,,,11.8 µM (active),
CO[C@H]1C[C@@H]2CC[C@@H](C)[C@@](O)(O2)C(=O)C(=O)N2CCCC[C@@H]2C(=O)O[C@H]([C@H](C)C[C@@H]2CC[C@H](OP(C)(C)=O)[C@H](OC)C2)CC(=O)[C@H](C)C=C(C)[C@@H](O)[C@@H](OC)C(=O)[C@H](C)C[C@H](C)C=CC=CC=C1C,18.7 µM (active),20.9 µM (active),,,,,,,inactive,inactive,inactive,,,,,14.8 µM (active),,inactive,,18.7 µM (active)
CC(C)(C(=O)NCC(F)(F)C(F)(F)F)C(=O)N[C@@H]1C(=O)Nc2ccccc2-c2ccccc21,16.6 µM (active),,1.32 µM (active),inactive,16.6 µM (active),,16.6 µM (active),inactive,13.2 µM (active),,inactive,inactive,,inactive,3.72 µM (active),,inactive,,,
O=C(NC1CCOCC1)c1ccc(-c2cc(-c3cn[nH]c3-c3ccccn3)ccn2)cc1,inactive,,inactive,inactive,inactive,inactive,inactive,inactive,,14.8 µM (active),inactive,,,,,inactive,,,,
COc1ccc(Cc2ccc(NC(N)=O)cc2)cc1-c1cccc(Cl)c1,inactive,,,,,inactive,16.6 µM (active),,,,inactive,inactive,,,,,,,,
O=C(CCc1ccc(O)cc1)c1c(O)cc(O)cc1O[C@@H]1O[C@H](CO)[C@H](O)[C@H](O)[C@H]1O,inactive,,inactive,inactive,inactive,inactive,inactive,inactive,,inactive,,,,,inactive,,inactive,inactive,inactive,
CC(C)(C)COc1ccc(-n2cc(C(=O)O)cn2)cc1C#N,inactive,,inactive,inactive,inactive,inactive,inactive,inactive,,,inactive,inactive,,inactive,inactive,,,inactive,,
CC(C)(C)c1cc(C(=O)O)c(NC(=O)Nc2ccc3[nH]ncc3c2)s1,inactive,,inactive,,,inactive,,,16.6 µM (active),,,inactive,inactive,,,,,,,
COc1ccc2c(Oc3ccc(NC(=O)c4c(C)n(CC(C)(C)O)n(-c5ccccc5)c4=O)nc3)ccnc2c1,inactive,,inactive,,,,inactive,inactive,,inactive,,inactive,,,,,26.4 µM (active),inactive,,
O=C(O)C(O)Cc1ccc(O)c(O)c1 (stereo unspecified),inactive,,inactive,,inactive,20.9 µM (active),inactive,,16.6 µM (active),,23.5 µM (active),18.7 µM (active),5.26 µM (active),20.9 µM (active),inactive,,23.5 µM (active),,,0.0083 µM (active)
